HT1080NT lethal – kills 2HG-producing HT-1080-NT fibrosarcoma cells; HT-1080-NT fibrosarcoma viability, CellTiter-Glo ATP luminescence, 48 h; AID 686970; Potency, µM (highest dose often 46.1 µM), for the others: at the highest dose activity, negative = less viability, hits mostly cytotoxic; 360,000 compounds, 1.6% hits;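 further: NT is the 2HG producing partner of a matched IDH1 knockdown line; potency means the concentration at half of the fitted maximal effect; 0% = DMSO-treated cells and -100% = media-only wells without cells; nearly all actives have a fitted effect of over 55% in size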
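A 48-hour cytotoxicity screen used HT-1080-NT cells plated 2 hours before compound delivery. ATP-based CellTiter-Glo luminescence measured viability, normalized to DMSO and no-cell controls.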
HT1080 IDH1KD tx – HT-1080 IDH1 knockdown cell toxicity (counter line); HT-1080 IDH1 knockdown viability, ATP luminescence, 48 h; Potency, µM (titrated, usually from 46.1 µM), for the others: at the highest dose activity, negative = toxicity, actives largely listed as cytotoxic; 360,000 compounds, 2% hits; AID 686971;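 further: potency means the concentration at half of the fitted maximal effect; 0% = DMSO wells and -100% = cell-free medium wells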
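Assay cells: HT-1080 with IDH1 knockdown, 750 per well, RPMI/5% FBS. Exposure: 48 h at 37 °C following 2 h pre-incubation. Read: CellTiter-Glo luminescence; fitted concentration-response, curve class assigned.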
DT40 TDP1 no CPT – qHTS for Inhibitors of human tyrosyl-DNA phosphodiesterase 1 (TDP1): qHTS in cells in absence of CPT | DT40 Tdp1-/- hTDP1 cells, no CPT, ATP luminescence, 48 h | Potency, µM (doses to about 46.2 µM), for inactives: at the highest dose activity change, negative = growth inhibition, most hits filed as inhibitors | 420,000 compounds, 15% hits; further: potency means the concentration at half of the fitted maximal effect; nearly all actives have a fitted effect of over 55% in size
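Seeded 400 DT40-hTDP1 cells/well (vehicle DMSO, no 20 nM CPT); pinned compounds; ≥48 hr at 37 °C; CellTiter-Glo luminescence as viability measure.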
ELG1 repair inh – ELG1-dependent DNA repair inhibition. Potency, µM (top dose mostly 46.1 µM), without a hit: top-dose activity change, negative = inhibition, hits mostly inhibitors. 330,000 compounds, 2.3% hits. AID 504467. HEK293T ELG1-luciferase reporter, luminescence, 16 h; DNA damage induced by 5-fluorouridine; further: potency means the concentration at half of the fitted maximal effect; nearly all actives have a fitted effect of over 55% in size
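Reporter activity after DNA damage by 5-fluorouridine is monitored. Compound-treated cells incubate 16 hr at 37 °C, then ONE-Glo is added for 30 min before luminescence reading.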
IL-1B inflam inh – inhibitors of inflammasome signaling (IL-1 beta secretion) | THP-1 LPS/ATP IL-1B secretion, AlphaLISA, 16 h; hits give low values | activity change, % at 57.5 µM | 360,000 compounds, 4.7% hits; in the data active means activity change below about -50%; inconclusive means mostly about -30% to -49%
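Secreted IL-1B measured by AlphaLISA bead assay after 16 h compound exposure of THP-1 cells; compounds (final up to 57.5 uM) added 1 h before LPS (250 ng/mL) and ATP (1.25 mM) stimulation; lower signal means less secretion.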
TDP1 cell CPT – growth inhibition of DT40 Tdp1-/-;hTDP1 cells with camptothecin (screen for TDP1 inhibitors) | chicken DT40 Tdp1-/-;hTDP1 cells + 20 nM CPT, ATP luminescence, 48 h | Potency, µM (top dose mostly 46.2 µM), for the others: top-dose activity change, negative = growth inhibition, actives largely listed as inhibitors | 420,000 compounds, 12% hits; further: potency means the concentration at half of the fitted maximal effect; nearly all actives have a fitted effect of over 55% in size
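Chicken DT40 Tdp1-/- cells stably complemented with human TDP1 were seeded at 400 cells/well in medium containing 20 nM camptothecin, exposed to pin-transferred compounds, and grown at 37 °C for at least 48 hr. Viability was read as ATP luminescence.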
Starred values were filed as active, the others as inactive; ? = inconclusive; nt = not tested or not shown. A selection: hits, their analogues and other compounds. The true share with any hit is near 19%. Unless noted, the call rests on the fitted dose curve; in most records, active means well fitted curve in the direction sought with a large enough effect; inconclusive means small, poorly fitted or top-dose-only effect, or another doubt; inactive means no such curve, though single readings can be large; an effect the other way counts as inactive or inconclusive. Unless noted, on the % scale 0 is the no-effect control and ±100 the full control effect.

SMILES	HT1080NT lethal	HT1080 IDH1KD tx	DT40 TDP1 no CPT	ELG1 repair inh	IL-1B inflam inh	TDP1 cell CPT
O=C(Nn1cc(C(=O)Nc2ccccc2F)c2ccccc2c1=O)c1cnccn1	-23%	?	?	?	17	?
CC1(C)C(=O)Nc2ccccc2N1C(=O)CSc1nc(-c2ccccc2)cs1	-5%	-22%	15µM*	?	?	?
CCOC(=O)C1CCCN(C(=O)c2ccc3c(c2)N(Cc2ccccc2F)C(=O)c2ccccc2S3=O)C1 (centres undefined)	nt	nt	16µM*	nt	nt	?
N=C(N)c1ccc(OCCCOc2ccc(C(=N)N)cc2)cc1	nt	nt	6.7µM*	nt	nt	6.7µM*
CC1C(=O)Nc2ccccc2N1C(=O)c1ccc(O)cc1 (centres undefined)	3%	10%	5%	-6%	-19	5%
CCNC(=O)C1(C)CCCN(C(=O)c2cc(-c3ccccc3)cs2)C1 (centres undefined)	-3%	-1%	?	nt	13	?
COc1ccc(N2CCN(C(=O)C3CCCN(S(=O)(=O)c4ccc(F)cc4)C3)CC2)cc1 (centres undefined)	-3%	-8%	8.2µM*	?	-13	10µM*
CSc1nc(NCc2ccco2)c2sc3nc(C(C)C)c4c(c3c2n1)CC(C)(C)OC4	-5%	-4%	-22%	?	-17	-11%
CCN(CC)C(=S)SC1CCCCN(C(=O)c2ccccc2)C1=O (centres undefined)	-1%	1%	-2%	-3%	-3	18µM*
O=C(NC1CCCCC1)c1c[nH]c2ccc(S(=O)(=O)Nc3ccccc3F)cc2c1=O	nt	nt	?	nt	nt	-1%
COc1ccc(/C(O)=C2/C(=O)C(=O)N(c3ccccn3)C2c2cccc(Cl)c2)cc1 (centres undefined)	-6%	-3%	5%	-3%	-16	1%
Nc1[nH]c(C(=O)c2ccccc2)c(-c2ccccc2Br)c1C(=O)NCCc1c[nH]c2ccccc12	?	?	21µM*	nt	?	16µM*
COc1cc2c(cc1OC)C(C)N(C(=S)Nc1ccccc1)CC2 (centres undefined)	29%	3%	?	-3%	-19	3%
COC(=O)c1ccc2nc(-c3cccc(Br)c3)c(Cc3ccccc3)n2c1	11%	1%	23µM*	nt	30	?
Cc1cccc(S(=O)(=O)c2cn(C)c3cc(N4CCC(C)CC4)c(F)cc3c2=O)c1	nt	nt	-12%	nt	nt	2%
Cc1cc(CN2CCCC(CO)(Cc3cccc(Cl)c3)C2)n[nH]1 (centres undefined)	13%	0%	-25%	9%	-6	13%
CC1CCCC=CC2CC(OC(=O)CN(C)C)CC2C(O)C=CC(=O)O1 (centres undefined)	?	0.029µM*	1µM*	nt	0	0.92µM*
O=C(NCCc1ccc(Cl)cc1)C1CCC(CNc2nc(=S)[nH]c3ccccc23)CC1 (centres undefined)	-10%	3%	9.2µM*	?	-3	6.5µM*
COC(=O)[C@]12CCCCC=C1N(CCc1ccc(OC)c(OC)c1)C(=O)[C@H](CC(=O)NCc1cccc3ccccc13)C2	?	?	9.2µM*	nt	-14	10µM*
O=C(Nc1ccc2oc(-c3cccnc3)nc2c1)c1cccnc1	11%	-9%	?	0%	-9	-24%
CCCCCc1nc2c(c(=O)c3ccccc3n2C)c(=O)n1Cc1ccc(OC)cc1	12%	6%	-25%	12%	16	-30%
NC(=O)c1ccccc1NC(=O)C(c1ccccc1)c1ccccc1	-16%	-20%	29µM*	nt	-7	?
O=C(c1ccc(S(=O)(=O)N2CCCC2)cc1)N1CCN(c2cccc(Cl)c2)CC1	-17%	-4%	18µM*	-14%	-26	23µM*
CC1COC(=C2C(=O)OCC2C)C1 (centres undefined)	8%	10%	4%	nt	20	3%

Compound activity (PubChem BioAssay)
